According to PubChem BioAssay (EPA / NIEHS):
Results filed as inconclusive are left out. Active and inactive are the calls of the source. How the source made its calls: active means hit-call score of the fitted dose curve at least 0.9, where 1 is the maximum; inconclusive means response in the unintended direction; inactive means score below 0.9.

Legend:
[1] = TOX21_p53_BLA_p2_viability: Viability Assessment in the Tox21 HCT-116 p53 Agonism Beta-lactamase Assay, Phase 2 (AID 2283591);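 further: compound exposure lasted 16 h at 37 °C; actives lower the ATP signal meaning cytotoxicity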
Procedure, shortened: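 HCT116 p53-bla cells, 4000/well, dosed after 5 h plating (217-fold dilution of DMSO stocks) and incubated 16 h at 37C. Viability taken as cellular ATP by CellTiter-Glo luminescence after 30 min RT; signal loss marks cytotoxicity.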

[2] = molecular target: Cellular tumor antigen p53 (Homo sapiens) (UniProt P04637); assay: TOX21_p53_BLA_p2_ratio: Tox21 HCT-116 p53 Agonism Beta-lactamase Assay, Ratio, Phase 2 (AID 2283592)
Procedure, shortened: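 Human colon HCT116 cells with an inducible p53 beta-lactamase reporter are exposed to test chemicals for 16 h at 37C. Reporter induction is read as the 460/530 nm emission ratio after CCF4-AM loading, normalized to DMSO.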

[3] = TOX21_p53_BLA_p3_viability: Viability Assessment in the Tox21 HCT-116 p53 Agonism Beta-lactamase Assay, Phase 3 (AID 2283593);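 further: cells exposed to compound for 16 h before reading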
Procedure, shortened: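 HCT116 cells, 4000/well, dosed 5 h after plating by pin transfer (217-fold dilution from DMSO stock) and incubated 16 h at 37C, 5% CO2. Viability read as ATP luminescence with CellTiter-Glo after 30 min at room temperature.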

[4] = molecular target: Cellular tumor antigen p53 (Homo sapiens) (UniProt P04637); assay: TOX21_p53_BLA_p3_ratio: Tox21 HCT-116 p53 Agonism Beta-lactamase Assay, Ratio, Phase 3 (AID 2283596)
Procedure, shortened: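 HCT116 p53-bla cells (4000/well) given compound in DMSO (217-fold dilution) after 5 h, incubated 16 h at 37C. CCF4-AM substrate 2 h at room temperature; 460/530 nm emission ratio, gain fitted against DMSO.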

[5] = molecular target: Cellular tumor antigen p53 (Homo sapiens) (UniProt P04637); assay: TOX21_p53_BLA_p5_ratio: Tox21 HCT-116 p53 Agonism Beta-lactamase Assay, Ratio, Phase 5 (AID 2283599)
Procedure, shortened: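 HCT-116 p53-bla cells (4000/well) plated 5 h, dosed with compound (217-fold DMSO dilution) for 16 h at 37 C; CCF4-AM substrate 2 h at room temperature. Activity is the 460/530 nm emission ratio (405 nm excitation), fitted in gain-of-signal direction versus DMSO.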

[6] = molecular target: Cellular tumor antigen p53 (Homo sapiens) (UniProt P04637); assay: TOX21_p53_BLA_p4_ratio: Tox21 HCT-116 p53 Agonism Beta-lactamase Assay, Ratio, Phase 4 (AID 2283601)
Procedure, shortened: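 HCT-116 p53 beta-lactamase reporter cells (4000/well) preincubated 5 h, then compound (217-fold dilution of DMSO stock) for 16 h at 37C. CCF4-AM substrate added 2 h at room temperature; 460/530 nm emission ratio fitted upward versus DMSO.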

[7] = TOX21_p53_BLA_p5_viability: Viability Assessment in the Tox21 HCT-116 p53 Agonism Beta-lactamase Assay, Phase 5 (AID 2283600)
Procedure, shortened: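 Seeded cells (4000/well) settle 5 h before compound addition. Plates then incubate 16 h at 37C, receive FRET substrate for 2 h, and finally CellTiter-Glo, with luminescence measured after a 30 min room-temperature incubation.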

THRA (gene 7067) = THRA (gene 7067) (UniProt P10827); assay: TOX21_TRA_COA_Antagonist_Followup_ratio: Tox21 Thyroid Hormone Receptor alpha Antagonism through Coactivator Recruitment Follow-Up Assay, Ratio (AID 2283953)
Procedure, shortened: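 520:495 nm emission ratio (excitation 340 nm) reports fluorescein-SRC-2 peptide recruitment to GST-TRα LBD by TR-FRET with Tb anti-GST antibody. Values were normalized to DMSO (0%) and T3 control wells (100%); loss of signal indicated antagonism.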

THRB (gene 7068) [8] = molecular target: THRB (gene 7068) (UniProt P10828); assay: TOX21_TRB_BLA_Antagonist_Followup_ratio: Tox21 Thyroid Hormone Receptor beta Antagonism Beta-lactamase (BLA) Follow-Up Assay, Ratio (AID 2283958)
Procedure, shortened: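 HEK293T TRb-bla (GAL4 DBD + hTRβ LBD), 2% cs-FBS phenol red-free DMEM, 5 h attach; cpds 11-pt triplicate, 18 h 37C; CCF4-AM 2 h RT; 460/530 ratio vs DMSO; CellTiter-Glo viability same wells.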

[9] = TOX21_TRB_BLA_Antagonist_Followup_viability: Viability Assessment in the Tox21 Thyroid Hormone Receptor beta Antagonism Beta-lactamase (BLA) Follow-Up Assay (AID 2283961)
Procedure, shortened: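 In the same wells as the reporter read, cell health was gauged by CellTiter-Glo ATP luminescence, with signal loss indicating reduced viability. Cells had been exposed to test compounds for 18 h.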

[10] = molecular target: Retinoic acid receptor RXR-alpha (Homo sapiens) (UniProt P19793); assay: TOX21_TR_RXR_BLA_Antagonist_Followup_ratio: Tox21 Thyroid Hormone Receptor beta Retinoid X Receptor alpha (RXRa) Antagonism Beta-lactamase (BLA) Follow-Up Assay, Ratio (AID 2283972)
Procedure, shortened: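 Compounds were tested in triplicate at 11 concentrations on RXRa-bla HEK293T cells for 16 h. Substrate cleavage ratio, normalized to DMSO, gave the endpoint.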

[11] = TOX21_TR_RXR_BLA_Antagonist_Followup_viability: Viability Assessment in the Tox21 Thyroid Hormone Receptor beta Retinoid X Receptor alpha (RXRa) Antagonism Beta-lactamase (BLA) Follow-Up Assay (AID 2283979)
Procedure, shortened: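 RXRa-bla HEK293T cells (2,500/well, phenol red-free DMEM, 2% charcoal-stripped FBS) were attached 5 h, then exposed to compounds at 11 concentrations in triplicate for 16 h at 37C. Viability measured by CellTiter-Glo ATP luminescence, bidirectional fitting versus DMSO.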

[12] = TOX21_p53_BLA_p4_viability: Viability Assessment in the Tox21 HCT-116 p53 Agonism Beta-lactamase Assay, Phase 4 (AID 2283597);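 further: hits lower the luminescence signal meaning cytotoxicity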
Procedure, shortened: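 Luminescent ATP readout (CellTiter-Glo, 30 min, room temperature) in the same wells as the p53 bla ratio. HCT116 cells were treated for 16 h at 37C with DMSO-dissolved compounds.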

THRB (gene 7068) [13] = molecular target: THRB (gene 7068) (UniProt P10828); assay: TOX21_TRB_COA_Antagonist_Followup_ratio: Tox21 Thyroid Hormone Receptor beta Antagonism through Coactivator Recruitment Follow-Up Assay, Ratio (AID 2283967)
Procedure, shortened: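 Cell-free TR-FRET: GST-TRb LBD (5.0 nM) with fluorescein-SRC-2 peptide (200 nM) and Tb anti-GST antibody (2 nM), 0.10% BSA. 520:495 nm emission ratio normalized to DMSO (0%) and T3 (100%).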

Measured: AC50

THRB (gene 7068), sequence (P10828 whole entry, looked up, the tested form may be a part): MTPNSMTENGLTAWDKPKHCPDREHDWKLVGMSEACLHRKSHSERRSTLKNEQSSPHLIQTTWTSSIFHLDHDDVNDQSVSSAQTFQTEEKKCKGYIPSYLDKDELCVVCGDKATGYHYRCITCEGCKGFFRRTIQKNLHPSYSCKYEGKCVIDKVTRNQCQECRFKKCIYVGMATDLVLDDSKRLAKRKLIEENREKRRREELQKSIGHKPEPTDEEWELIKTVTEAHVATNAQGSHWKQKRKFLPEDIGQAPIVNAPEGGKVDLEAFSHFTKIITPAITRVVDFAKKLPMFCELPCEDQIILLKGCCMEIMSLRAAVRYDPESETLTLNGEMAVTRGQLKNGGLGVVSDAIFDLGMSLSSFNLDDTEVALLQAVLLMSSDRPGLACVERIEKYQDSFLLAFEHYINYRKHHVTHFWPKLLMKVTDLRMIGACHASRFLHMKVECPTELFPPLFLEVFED
Cellular tumor antigen p53 (Homo sapiens), sequence (P04637 whole entry, looked up): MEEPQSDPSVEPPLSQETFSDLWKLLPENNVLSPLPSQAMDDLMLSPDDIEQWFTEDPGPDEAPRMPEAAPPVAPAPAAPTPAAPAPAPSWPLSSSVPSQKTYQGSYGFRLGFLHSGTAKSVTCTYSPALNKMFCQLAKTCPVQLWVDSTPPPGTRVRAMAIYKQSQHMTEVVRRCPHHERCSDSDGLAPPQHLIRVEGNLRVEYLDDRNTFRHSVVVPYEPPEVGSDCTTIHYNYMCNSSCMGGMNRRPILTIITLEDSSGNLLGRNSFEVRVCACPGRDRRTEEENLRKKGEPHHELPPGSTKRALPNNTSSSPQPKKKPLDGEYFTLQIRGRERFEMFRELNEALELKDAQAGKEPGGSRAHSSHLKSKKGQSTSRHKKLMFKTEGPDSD
Retinoic acid receptor RXR-alpha (Homo sapiens), sequence (P19793 whole entry, looked up): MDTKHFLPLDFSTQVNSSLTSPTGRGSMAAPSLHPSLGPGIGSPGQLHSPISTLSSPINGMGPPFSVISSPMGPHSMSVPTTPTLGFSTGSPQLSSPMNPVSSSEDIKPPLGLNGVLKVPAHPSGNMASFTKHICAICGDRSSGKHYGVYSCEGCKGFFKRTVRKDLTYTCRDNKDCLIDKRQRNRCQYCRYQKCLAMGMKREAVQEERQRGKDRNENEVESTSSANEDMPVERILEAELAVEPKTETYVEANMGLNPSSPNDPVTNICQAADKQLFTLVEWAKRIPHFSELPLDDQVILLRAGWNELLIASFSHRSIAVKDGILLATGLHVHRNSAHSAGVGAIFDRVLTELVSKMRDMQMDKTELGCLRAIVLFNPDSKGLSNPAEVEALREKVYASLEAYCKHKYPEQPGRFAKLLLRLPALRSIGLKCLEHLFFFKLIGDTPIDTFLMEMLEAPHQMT
THRA (gene 7067), sequence (P10827 whole entry, looked up, the tested form may be a part): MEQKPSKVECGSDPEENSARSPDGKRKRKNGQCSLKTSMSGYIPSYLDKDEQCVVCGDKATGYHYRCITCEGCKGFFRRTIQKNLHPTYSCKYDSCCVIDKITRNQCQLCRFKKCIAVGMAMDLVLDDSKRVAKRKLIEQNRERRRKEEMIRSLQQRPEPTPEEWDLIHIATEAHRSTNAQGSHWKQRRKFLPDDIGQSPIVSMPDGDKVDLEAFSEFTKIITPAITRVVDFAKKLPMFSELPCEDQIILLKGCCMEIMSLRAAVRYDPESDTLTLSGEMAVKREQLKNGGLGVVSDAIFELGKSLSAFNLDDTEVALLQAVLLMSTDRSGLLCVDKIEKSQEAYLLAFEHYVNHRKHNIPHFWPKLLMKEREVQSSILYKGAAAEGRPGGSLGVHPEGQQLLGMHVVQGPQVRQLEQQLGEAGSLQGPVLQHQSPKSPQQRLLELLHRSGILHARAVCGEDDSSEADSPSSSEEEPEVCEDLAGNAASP

NC(=O)CN1CCCC1=O
inactive: [1] | [2] | [3] | [4] | [5] | [6]

O=C(N[C@@H]1N=C(c2ccccc2F)c2cccc3c2N(CC3)C1=O)c1cc2ccccc2[nH]1
active: [6] 26600 nM
not listed: [12] | THRB (gene 7068) [13]
inactive: all other assays above

O=NN1CCNCC1
inactive: [1] | [2] | [3] | [4] | [12] | [7] | [6]

CCCCCCC(=O)CCCCCC/C=C/C[C@@H](O)[C@H](O)[C@@](N)(CO)C(=O)O
inactive: [1] | [2] | [3] | [4] | [12] | [7] | [6]

O=[N+]([O-])/C=C/c1ccccc1
inactive: [1] | [3] | [4] | [5] | [6]
active: [2] 12000 nM

COC(=O)[C@@H](N)CCCN/C(N)=N/[N+](=O)[O-]
inactive: [1] | [2] | [3] | [4] | [5] | [6]

O=C(O)c1ccccn1
inactive: [1] | [2] | [3] | [4] | [5] | [7] | [6]

CC(C)CC(C)N (stereo not given)
inactive: [1] | [2] | [3] | [4] | [12] | [6]

C=CCC1(C(C)CCC)C(=O)N=C(S)NC1=O (stereo not given)
inactive: [1] | [2] | [3] | [4] | [5] | [6]

C/C(=C\c1csc(C)n1)[C@@H]1C[C@@H]2O[C@]2(C)CCC[C@H](C)[C@H](O)[C@@H](C)C(=O)C(C)(C)[C@@H](O)CC(=O)O1
active: [2] 69.8 nM | [4] 12.3 nM | [5] 732 nM | [6] 12.1 nM
inactive: [1] | [3] | [7]

O=C(O)c1ccc2[nH]cc(CCCCN3CC=C(c4ccccc4)CC3)c2c1
inactive: [1] | [2] | [3] | [4] | [5] | [6]

OCCSCSCCO
inactive: [1] | [2] | [3] | [4] | [5] | [7] | [6]

COC1=CC(=O)O[C@@H](/C=C/c2ccc3c(c2)OCO3)C1
not listed: THRA (gene 7067) | [12]
inactive: all other assays above
